# Compounds with a hit are over-represented: about 2.2% of the library has one in this group of screens.
# aSyn yeast inh = inhibitors of alpha-synuclein toxicity in yeast; 0.14% of 370,000 active; Yeast expressing alpha-synuclein, growth rescue, BacTiter-Glo, 24 h; Potency, µM (top dose mostly 46.1 µM), hits mostly activators; AID 652106; also: nearly all actives have a fitted effect of over 65% in size
#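 Rescue of yeast growth: cells expressing toxic alpha-synuclein, induced in galactose at OD600 0.02, incubated with compound 24 h at 30 C. ATP luminescence quantified growth; inhibitors of toxicity appear as activators.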
# FUS yeast rescue = suppressors of FUS proteinopathy in yeast. S. cerevisiae FUS-expressing, growth rescue, OD600, 24 h. 0.24% of 390,000 active. Potency, µM (doses to about 76.6 µM), usual class: activators; also: nearly all actives have a fitted effect of over 55% in size
#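 Quantitative HTS measuring growth restoration of FUS-toxic yeast. Galactose-induced cells (OD 0.005) were exposed 24hr at 30C to compounds at several concentrations, then absorbance at 600 nm was recorded.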
# Mito fusion act = mitochondrial division inhibition or fusion activation; S. cerevisiae fusion-defective mutant growth rescue, CellTiterGlo 48 h; Potency, µM (series often up to 46.1 µM), most hits filed as activators; 0.23% of 320,000 active; also: nearly all actives have a fitted effect of over 45% in size
#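 Growth-rescue viability read-out: after 48 h at the non-permissive 37C in glycerol/ethanol YPEG, yeast mitochondrial fusion mutants are measured by CellTiterGlo luminescence; compounds (23 nl pinned per well) restoring growth score as division inhibitors or fusion activators.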
# Abeta yeast res = A-beta toxicity reversal in yeast; yeast expressing A-beta42, growth rescue, OD600, 48 h; response scale: 0% DMSO, 100% iron-clioquinol control; Potency, µM (titrated, usually from 46.1 µM), usual class: activators; 0.063% of 410,000 active; AID 1347071; also: nearly all actives have a fitted effect of over 55% in size
#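 Growth rescue measured by 600 nm absorbance after 48 h yeast culture at 30 C with compound. Values normalized between DMSO and an equimolar ferric chloride plus clioquinol control.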
# TDP-43 yeast inh = TDP-43 toxicity inhibition in yeast; 1.8% of 410,000 active; Potency, µM (doses to about 46.1 µM), hits mostly activators; TDP-43 expressing yeast growth rescue, BacTiter-Glo, 24 h; also: nearly all actives have a fitted effect of over 50% in size
#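 Readout is BacTiter-Glo luminescence of cell growth, so inhibitors register as activators. TDP-43-expressing yeast at OD600=0.02 in galactose medium, after raffinose pregrowth to mid-log, were incubated with compound for 24 hr at 30 deg C.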
# Hits are given with their value; . = inactive; ? = inconclusive; / = not tested or not shown; ! = not active in a repeat; [ ] = another dose, or the depositor's remark. Calls follow the shape of the dose curve; as a rule, active = well fitted curve in the direction sought with a large enough effect; inconclusive = small, poorly fitted or top-dose-only effect, or another doubt; inactive = no such curve, though single readings can be large; an effect the other way counts as inactive or inconclusive.
SMILES,aSyn yeast inh,FUS yeast rescue,Mito fusion act,Abeta yeast res,TDP-43 yeast inh
O=C(CSc1nnc(-c2cccnc2)n1-c1ccccc1)Nc1cccc2ccccc12,/,.,/,/,/
Cc1ccccc1N1C(=O)c2ccccc2N2C(=O)c3ccccc3C12 (stereo not drawn),.,.,14.1µM,.[9.22 µM],?
CNC(=O)C1CCC(Cn2c(=O)c3sccc3n(CC(=O)Nc3ccc(C)c(C)c3)c2=O)CC1 (stereo not drawn),/,.,/,.,.
CCOc1ccccc1CNC(=O)c1ccc2nc(N3CCOCC3)sc2c1,.,?,.,.,.
Cc1cc2oc(C(=O)Nc3c(C)n(C)n(-c4ccccc4)c3=O)cc(=O)c2cc1C,/,.,/,.,.
Cc1cc2n(n1)C(c1cn(-c3ccccc3)nc1C)Nc1ccccc1-2 (stereo not drawn),.,.,.,.,.
O=c1[nH]nc(CNc2ccc(OC(F)(F)F)cc2)c2ccccc12,.,.,.,.,14.1µM
O/N=C/c1ccnc(SCc2ccccc2)n1,.,.,.,.,11.2µM
COc1ccc(NC(=O)c2cc3ccccc3o2)cc1OC,.,.,.,.,13µM
COc1cccc(NC(=O)C2CCC(CNS(=O)(=O)c3csc(C(N)=O)c3)CC2)c1 (stereo not drawn),/,.,/,.,.
Cc1cccc(OCC(=O)Nc2nc3c(s2)CC(C(C)(C)C)CC3)c1C (stereo not drawn),/,.,/,.,.
OC[C@@H]1[C@@H](c2ccccc2)C(c2ccccc2)=NN1c1ccccc1,?,.,/,?,13µM
CC(C)OCCCNc1sc(S(=O)(=O)c2ccccc2)nc1S(=O)(=O)c1ccc(Cl)cc1,/,31.6µM,/,.,.
COc1cccc(OC)c1NC(=O)OC1CCC12CCC(c1ccccc1)CC2 (stereo not drawn),/,.,/,/,/
COc1ccc(C)cc1NC(=O)CN1CCCN(S(=O)(=O)c2ccc(Br)cc2)CC1,.,.,14µM,.,.
CCOc1ccc(NC(=S)N(CCc2c(C)[nH]c3ccc(C)cc23)Cc2ccco2)cc1,.,25µM,.,.,.
c1ccc(CN2CCC3(CCCc4ccccc43)CC2)cc1,.,.,23µM!,.,.
COC(=O)N1C(=O)[C@](c2ccsc2)(C(C)C)N1C(=O)OC,.,.,.,.,20µM
O=S1(=O)Nc2c(cc(Cl)c3ccc(Cl)nc23)-c2ccccc21,.,/,/,/,/
COCCOC(=O)N1CCN(/[N+]([O-])=N/Oc2ccc([N+](=O)[O-])cc2[N+](=O)[O-])CC1,.,/,/,/,/
CC(=O)c1cccc(NC(=O)c2nc(-c3ccc(C)cc3)n3c2CCCCC3)c1,.,?,/,.,20µM
Cn1c(/C=C/c2ccc(Cl)cc2)c([N+](=O)[O-])c(=O)n(C)c1=O,.,.,.,.,18µM
COc1ccccc1CN1CCC(CNC(=O)c2cnn(-c3ccc(Cl)cc3)c2C2CCN(C(=O)OC(C)(C)C)CC2)CC1,/,.,/,.,.
COc1ccccc1Cc1c(-c2ccccc2)nc2ccc(Cl)cn12,.,.,/,.,?
Cc1cccc(C)c1NC(=O)CSCc1cnn(-c2ccccc2)c1-n1cccc1,/,.,/,.,25µM
SMILES,aSyn yeast inh,FUS yeast rescue,Mito fusion act,Abeta yeast res,TDP-43 yeast inh
CCCCC[C@H](O)/C=C/C1C(=O)C=C[C@H]1C/C=C\CCCC(=O)OC (stereo partly drawn),.,.,/,.,28.2µM
CC(C)(C)C1CCC(=NNC(=O)c2cc3c(s2)CCCC3)CC1 (stereo not drawn),.,/,.,.,.
O=C1CN(C(=O)COc2ccccc2)C(c2ccc(F)cc2)c2cc(Br)ccc2N1 (stereo not drawn),/,.,/,.,.
COc1ccc(Cn2cc(CN3[C@H](Cc4ccccc4)COc4cc(Br)ccc4S3(=O)=O)nn2)cc1,/,.,/,/,/
CCOc1ccc(CNC(=O)C2CCN(S(=O)(=O)c3cn(C)cn3)CC2)cc1OC,/,.,/,.,.
C=CCN1C(=O)[C@H](CC(=O)NCc2cccs2)[C@@]2(C(=O)OCC)CCCC=C12,/,.,/,/,/
O=C(c1cnn(C(=O)c2ccco2)c1)c1cc(F)ccc1O,.,.,/,.,28.2µM
S=C(Nc1ccc(Cl)cc1)NC1CCCCC1,.,.,.,?,.
O=C(Cn1cc(C(F)(F)F)cc(Cl)c1=O)NCc1ccc(Cl)cc1Cl,.,.,.,.,.
COc1cccc(C(=O)NCC(c2cccs2)N2CCc3ccccc32)c1 (stereo not drawn),.,.,15.8µM,.,?
Cc1cc(C)nc(NC(=NCCc2c[nH]c3ccccc23)NC(=O)Nc2ccc(Cl)cc2)n1,.,/,.,.,22.4µM
COc1ccc(C2CC3CN(C4CCCCC4)C(=O)C3N2C)cc1 (stereo not drawn),/,.,/,/,/
COc1ccc(C(=O)Nc2nc(-c3cccs3)cs2)cc1,.,/,?,.,.
COc1cccc(C2=CC(c3ccccc3O)NC(C)(C)N2)c1 (stereo not drawn),.,/,/,/,/
Cc1cc2occ(CC(=O)N(C)CC(=O)Nc3ccccc3C(F)(F)F)c2cc1C,.,.,.,.,20µM
Cc1cc2nc(C3CCCCC3)c(Cc3ccsc3)n2c(C)c1Br,3.5µM,.,/,.,.
COc1cc2c(O)c3c(c(-c4ccc5c(c4)OCO5)c2cc1OC)C(=O)OC3,.,8.9µM,.,.,.
Cc1cccc(Cl)c1NC(=O)N1CCCN(c2nc3ccc(Cl)cc3s2)CC1,.,.,.,?,20µM
O=C(Cc1ccc(S(=O)(=O)N2CCOCC2)s1)N1CCN(S(=O)(=O)c2ccccc2[N+](=O)[O-])CC1,.,22µM,/,.,.
COC(=O)C1CN(Cc2ccc(C)cc2)CCS(=O)(=O)N1Cc1cn(Cc2ccc(OC)cc2)nn1 (stereo not drawn),/,.,/,/,/
CNc1nc(-c2ccccc2)[n+](-c2ccc(C)cc2)s1,.,.,.,.,14.1µM
O=[N+]([O-])c1ccccc1NCCNS(=O)(=O)c1ccc(Cl)cc1,.,/,.,.,11µM
O=C(Nc1cccc2ccccc12)c1ccccc1Cl,.,.,.,.,.
COc1cc(C(=O)c2ccccc2)c([N+](=O)[O-])cc1OC,.,.,.,.,.
Cc1ccc2onc(CC(=O)N3CCN(c4ccccc4F)CC3)c2c1,/,.,/,.,?
SMILES,aSyn yeast inh,FUS yeast rescue,Mito fusion act,Abeta yeast res,TDP-43 yeast inh
COc1ccc(/C=C/c2c([N+](=O)[O-])c(=O)n(C)c(=O)n2C)cc1OC,.,.,.,.,.
CCn1cc(S(=O)(=O)c2ccc(C)cc2)c(=O)c2cc(OC)ccc21,.,.,.,.,.
Cc1ccc(C2CCN(C(=S)Nc3cccc(C)c3)C2)cc1 (stereo not drawn),.,?,.,12.6µM,22.4µM
Cc1ccc(CNc2nc3ccc(Cl)cc3n3cnnc23)cc1,/,.,/,.,.
CC(C)(C)C(=O)NC(=S)NNC(=O)C(c1ccccc1)c1ccccc1,18µM,.,.,?,?
Cc1nc2ccc(NC(=O)Cc3ccc4c(c3)OCCO4)cc2s1,.,/,.,.,3.5µM
COc1cccc(C(=O)Nc2cc(NC(=O)c3cccs3)ccc2C)c1OC,.,.,.,.,11.2µM
N#C/C(=C\c1ccc(-c2ccccc2C(=O)O)o1)c1nc2ccccc2[nH]1,.,.,.,.,22µM!
